Source: the supplement of paper PMC6555819

These sequences were tested on VDR:RXRa (NR concentration 270 nM, RXRa partner concentration 90 nM) (assay: PBM binding z-score (relative to random genomic background probes); higher = stronger binding; sequences stand for … in GC…GCGATTGACAGCGTAGAATGAAGG).
Experimental: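 Protein-binding microarray (Agilent 4x180K custom design, double-stranded 60-nt probes: 5' GC cap, 34-nt variable region, 24-nt constant primer region; full probe sequence given). Purified or IVT nuclear receptor:RXRα heterodimers (3:1 NR:RXRα, mostly 270:90 nM) or homodimers were incubated for 1 h in PBS with 2% milk and no ligand, then detected with Alexa488 antibodies. Fluorescence from o1-orientation probes (~5 replicates averaged) was converted to z-scores against 500 random hg19 background probes. Variable regions are seed direct-repeat (DR0–DR5) sites, all their single-nucleotide variants and half-site ablations.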

| Sequence | PBM binding z-score |
| --- | --- |
| ATCTCTAGGTAAAGATAGTTCATTGAATGCAAAT | 2.07 |
| AGAACGAGGGCAATCAGTTGATAGCACGGGTGGC | 2.58 |
| CTCGAAAGGTAGGTTGAGGTGAGTATACGGATAA | 0.309 |
| GCTATTCGTTGAAAGGGCAACCGAATGATTCTCG | 0.306 |
| ATCTCTAGGTAACCAATTTCAGTGAATGCCGAAC | 0.336 |
| TGTGCTAGGTCAGTTGGTCAGCTAACGAGCTGCC | -0.0889 |
| ATATGTAGGTTATCGGGTAATTCAGTTTGCGCAT | 1.54 |
| TAGACTAGGTCATTCAGGGGCCAGTATAGAAAGC | 2.48 |
| GCTGCTAGGTCAGGTTGGTTAGCTAACGGGTACG | 0.262 |
| TATACAGGGTCAAAGGCCATAGTACGAATGTCGA | 5.08 |
| ACAGACAGGTGATGACGGTAACTCAGGCTATCAT | -0.308 |
| CCTTACGGGCCACTGACAGGTTATAGCATTTGGA | -0.202 |
| CGGACTGGGGCATAAGGTTACCATAAGCCAGCCC | 0.33 |
| ATCGAAAGGTCGAAGGTGAGTATTCCCACCCGAA | 2.58 |
| CCTACTGGGCCAAAAAGGTCATTTATGCCGATAA | 4.44 |
| ACTCGTTGGTCAGCTGAGGTCACACACAATTCGG | 4.61 |
| GCTCGGAGGACAAGGTAAGAGCTTTGTCCGTAGA | -0.675 |
| ATCGAAAGGTCTAGGTGAGTATAGAGAAAGGGAA | 0.435 |
| TCATATAGGTTAACAGGTGAAAGTCCGTAAGTTA | 2.04 |
| TCAGACACGTGAAGGTAACTCAGGTACGCAGTCG | 0.881 |

| Sequence | PBM binding z-score |
| --- | --- |
| TCAGACAGGTGATGGTAACTCAGGTACGCAGTCG | 0.615 |
| AAAGACAGGTGAGTGAAGGTAACTCAGCTGGACG | -0.172 |
| CGTCAAAGTTCAACTAAGGTGACGTAAAGCACGC | 4.87 |
| CCTTACGGGTCACGACGTTATAGCACGACGAGCG | 3.73 |
| ATCGAAAGGTTGAGGTGAGTATAGAGAAAGGGAA | 0.543 |
| CCTCGGAGGACAACAGGACGTCAGAGCTGCCAGA | -0.499 |
| ACCTCTAGGTAAAAGTTCAGTGAATCCCGAGGAT | 0.859 |
| CCTAGTTGGTGAGGAGGTCACACACCGGATATGA | 3.46 |
| CGTCCAAGGTCAATGCTAGGTCAGTGGAAGCATT | 4.77 |
| ATCTCTAGGTAAGACTCAGTTAAGTGAAGAACGC | 0.511 |
| TCTGGTTGGTCACGGAGGTCACACACGACGGGTA | 5.92 |
| ACTAGCAGGCCAAGGTTCACTCAAGATTAGTCCG | 2.01 |
| ATCTCTAGGTAACAAGTTCCGTGAAAGAGAGGAC | 0.0818 |
| CCTACTGGGCCAAAGGTCATTGCTTCCAATGCTC | 4.47 |
| CGTCCAAGGTCAATGCTAGGTTAGTGAAAGCATT | 4.02 |
| ATCTCTAGGTAACAAGATCAGTGAAAGAGAGGAC | 0.388 |
| CCTACTGGGCCATTCAGAGCTCATTGATCATATG | -0.707 |
| TAGCCTAAGTCATTGGGCCAGTATAGTACGCATC | -0.202 |
| GGAACGAGGGCGAAGTTGATAGCATCTGTCGACG | -0.285 |
| ATATGTAGGTTACATCCTGGTCATTCAGGCTATG | 0.956 |
